High-throughput results from PubChem BioAssay.
MPTP inh: mitochondrial permeability transition pore inhibitors, primary screen, biochemical, isolated mouse mitochondria, absorbance. inhibition, % at 10 µM. Ca2+ swelling absorbance, 30 min. actives 1.4% (n = 360,000);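 active means inhibition of 50% or more, scaled per plate between neutral and stimulator controls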
HSF1 inhib: HSF1 inhibitors in luciferase reporter cells, primary screen, cell-based, NIH3T3, luminescence; NIH3T3-HGL HSE-luciferase, MG132-induced, luminescence 8 h; active compounds read low; activity change, negative = inhibition, % at 7.5 µM (by protocol); actives 0.77% (n = 300,000);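 active means more than half of replicate wells show activity change below -50%, luminescence cut by over half; inconclusive means some wells, but at most half, below -50%; inactive means no replicate well below -50%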;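 further: luciferase reports HSF-1 transcriptional activity via heat shock element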
HSF-1 act: HSF-1 activators, primary screen, NIH3T3-HGL cells, MG132 stress, luminescence, single point; activation, % at 9 µM; NIH3T3-HGL HSF-1 luciferase reporter, 8 h; 100% = twice DMSO control signal; AID 504408, 2011; actives 1.7% (n = 300,000);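 active means mean replicate activation of at least 50% with a set share of replicates each reaching 50%; inconclusive means only one of those two conditions met; inactive means mean below 50% and too few replicates reaching it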
HSP90 inh: HSP90 inhibitors, primary screen, cell lysate, luminescence | Rabbit reticulocyte lysate, luciferase refolding luminescence, 3 h | inhibition, % at 5.6 µM | actives 0.91% (n = 290,000) | AID 1789, 2009;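 active means inhibition above the screen-wide mean plus 3 SD, computed separately per campaign, cut at about 16% in these data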;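 further: inhibitors lower the luminescence because luciferase stays unfolded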
Platelet DG rel: inhibitors of platelet dense granule secretion, primary screen, cell-based, MLPCN, human platelets. human platelet-rich plasma, SFLLRN dense granule ATP release, luminescence. inhibition, %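 (compounds screened at 7.5 µM in platelet-rich plasma)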. actives 0.22% (n = 300,000);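 active means mean replicate score, as percent of positive control, at or above 50; inconclusive means mean below 50 but at least one replicate at or above 50; inactive means mean and every replicate below 50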
dFosB activator: activators of delta FosB homodimer, primary screen, biochemical, fluorescence polarization, TAMRA-CDK5 oligo, single point. Protein FosB (Mus musculus), P13346. purified delta FosB; percent of positive-control signal above neutral wells. activation, % at 25 µM. actives 0.99% (n = 340,000);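 active means mean activation above about 17%, with every replicate also reaching it, limit read from the data, passing the limit was not always enough; inconclusive means only one of the two conditions met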
Target sequence (P13346 whole entry, looked up): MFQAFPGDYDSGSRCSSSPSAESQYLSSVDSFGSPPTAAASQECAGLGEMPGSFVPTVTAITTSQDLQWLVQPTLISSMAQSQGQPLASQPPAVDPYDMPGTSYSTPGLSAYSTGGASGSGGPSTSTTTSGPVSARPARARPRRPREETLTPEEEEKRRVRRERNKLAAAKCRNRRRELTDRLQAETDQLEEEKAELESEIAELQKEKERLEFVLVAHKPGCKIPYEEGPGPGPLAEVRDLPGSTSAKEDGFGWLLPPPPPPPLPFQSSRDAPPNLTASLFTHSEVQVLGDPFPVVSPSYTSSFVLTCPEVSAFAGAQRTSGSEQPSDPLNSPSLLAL
A number is an active result; n = inactive; u = inconclusive; x = no result given. The list is not random: actives were taken first. Their share in the collection is about 4.9%.

SMILES	MPTP inh	HSF1 inhib	HSF-1 act	HSP90 inh	Platelet DG rel	dFosB activator
CN(C)c1ccc(-n2cccc2/C=C/[N+](=O)[O-])cc1	n	n	95	n	n	n
CN1CCc2c(sc(NC(=O)c3ccc(S(=O)(=O)N4CCCC4)cc3)c2C(N)=O)C1	n	n	n	n	n	n
Cc1cccc(CS(=O)(=O)c2ncc(Cl)c(C(=O)NCc3ccccc3)n2)c1	n	n	327	n	n	n
COc1ccc(/C=C2\CN(Cc3ccccc3)C/C(=C\c3ccc(OC)c(O)c3)C2=O)cc1O	n	n	91	18	n	n
CC(C)C1C(=O)N(Cc2cn(CC3CCCCC3)nn2)CCS(=O)(=O)N1Cc1ccc(-c2ccc(Cl)cc2)cc1 (stereo not given)	n	x	x	x	x	x
Cc1ccc2[nH]c(=O)c3cc(C(=O)N(C)c4ccc(C)c(C)c4)sc3c2c1	n	n	n	n	74	n
O=C(c1cc(COc2c(F)cccc2F)on1)N1C[C@H]2CC[C@H]1C2	n	n	55.5	n	n	n
Cc1cc(NC(=O)C(C)SCC(=O)N(Cc2ccccc2)c2ccccc2)no1 (stereo not given)	n	n	n	x	n	n
O=C(CCCSc1nc2ccccc2[nH]1)N1CCN(c2ccc([N+](=O)[O-])cc2)CC1	n	n	73	n	n	n
COCCNC(=O)C(c1ccc(C)cc1)N(C(=O)CCC(=O)Nc1ccccn1)c1ccc(C)cc1 (stereo not given)	n	n	n	n	n	n
O=C(NCc1ccccn1)Nc1cccc(NC(=O)NCc2ccccn2)c1	n	n	n	n	n	n
O=C(Nc1cccc(-c2cn3ccccc3n2)c1)c1cccc(Cl)c1	n	n	n	n	n	n
Cc1ccc2[nH]c(=O)c3cc(C(=O)N(C)C4CCCCC4)sc3c2c1	n	n	n	n	n	n
CCCCC[C@@H]1[C@H]2[C@H]3C(=O)N(c4ccccc4)C(=O)[C@H]3CC(=O)[C@H]2[C@H](c2ccccc2)N1S(=O)(=O)c1ccc(C)cc1	n	x	x	x	x	x
COC(=O)C1=C(C)N(Cc2ccco2)C(=O)C1	n	-60	n	n	n	n
CCOC(=O)C1=C(COC(=O)CNS(=O)(=O)c2ccc(NC(C)=O)cc2)NC(=O)NC1C (stereo not given)	n	x	x	x	x	n
CCN(CCN(C)C)C(=O)c1ccc2c(c1NCCO)C(=O)c1ccccc1C2=O	n	n	n	n	n	20
COCCN(C(=O)CSc1n[nH]c(-c2ccccc2)n1)c1c(N)n(CC(C)C)c(=O)[nH]c1=O	n	n	n	x	n	n
Cc1ccc(NC(=O)c2onc(C)c2Cl)cc1	n	n	n	n	n	n
COc1cccc(C(=O)N2CCN(C3CCN(Cc4ccccc4)CC3)CC2)c1OC	n	n	n	n	n	n
O/N=C/c1ccc(OCc2ccccc2F)c(Cl)c1	n	n	84	n	n	n
COc1cccc(-c2cnc(C(O)c3c(C)ccc4ccccc34)[nH]2)c1 (stereo not given)	n	x	x	x	x	x
C=CCn1c(C)nnc1SCC(=O)Nc1nc(C)c(C(=O)N(C)C)s1	n	-76	n	n	n	n
CCCCn1nnnc1C(c1cc2ccccc2o1)N1CCN(CCN(C)C)CC1 (stereo not given)	n	x	x	x	x	x
CC(C)N(C(=O)[C@H]1C[C@H](CC(=O)NCCC2=CCCCC2)C(=O)N2CCc3c([nH]c4ccc(Cl)cc34)[C@]12C)C(C)C	n	x	x	x	x	n
SMILES	MPTP inh	HSF1 inhib	HSF-1 act	HSP90 inh	Platelet DG rel	dFosB activator
CC1(Cc2ccccc2Cl)C(=O)Nc2c(Cl)ccc(Cl)c21 (stereo not given)	n	x	x	x	x	x
O=C(NCc1ccco1)c1cc(-c2cccs2)on1	n	n	72	n	n	n
COC(=O)c1nnn(CC(=O)NC(=O)Nc2ccc(F)cc2)c1C(=O)OC	n	n	54.7	n	n	n
Fc1ccc(/C=N/NC(=S)Nc2ccc(Cl)cc2)cc1F	n	n	56	n	n	n
O=c1cc(-c2ccccc2Cl)oc2cc(O)cc(O)c12	n	n	n	n	n	n
COc1ccc(NC(=S)Nc2ccc(F)cc2)c(OC)c1	n	-52	n	n	n	n
COc1cc(/C=N/N2CCN(C3c4ccccc4-c4ccccc43)CC2)cc(OC)c1O	n	n	n	n	n	n
O=C(CN(c1ccccc1)S(=O)(=O)c1ccc(F)cc1)NCc1cccs1	n	x	x	x	x	n
COCC1CCCCC1OS(N)(=O)=O (stereo not given)	n	n	n	n	n	n
COc1ccccc1CN=C1Nc2ccccc2CS1	n	n	123.0	n	n	n
CCCn1c(N2CCN(CC(=O)NCc3cccs3)CC2)nc2ccccc21	n	-72	n	n	n	n
CSc1ccc(/C=N/NC(=O)c2sccc2C)cc1	n	n	61.6	n	n	n
COc1ccc(Cc2noc(-c3ccccc3)n2)cc1OC	n	n	n	n	n	n
c1ccc(-c2nc3cnccn3c2Nc2ccc3c(c2)OCCO3)cc1	n	n	n	n	n	n
Cc1ccc(-c2cnn(-c3cccc(C(F)(F)F)c3)c2N)cc1	n	n	53	n	n	n
Cc1ccc2cc3c(N)c(C(=O)N4CCOCC4)sc3nc2c1	n	n	67	n	n	n
CCOC(=O)c1c(C)sc2c1N(C(=O)CCl)c1cc(Cl)ccc1S2	n	n	79	n	n	n
O=c1cc(-c2ccc(F)cc2)[nH][nH]1	n	n	n	16.6	n	n
CC(=O)Nc1nc(-c2ccc3ccccc3c2)cs1	n	n	87	n	n	n
CN(C)CCCN(C(=O)c1ccc(S(=O)(=O)N2CCc3ccccc32)cc1)c1nc2ccc(Cl)cc2s1	n	n	n	16	n	n
Cc1cccc(NC(=O)C2CCN(S(=O)(=O)c3ccc4c(c3)NC(=O)CO4)CC2)c1C	n	n	72.8	n	n	n
Oc1ccc(-c2nc3cnccn3c2Nc2ccc3c(c2)OCCO3)cc1	n	n	64	n	n	n
CCCc1[nH]nc2c1C(c1cc(OC)ccc1F)C(C#N)=C(N)O2 (stereo not given)	n	n	74	n	n	n
Cc1[nH]n(-c2ccccc2)c(=O)c1C=NCCc1ccccc1	n	n	90	n	n	n
OC(c1ccccc1)(c1nc(-c2ccccc2)cs1)C(F)(F)F (stereo not given)	n	x	x	x	x	x
